Measured values reported in PubChem BioAssay.

Assay: probe aEGFR binding to arrayed compounds – biochemical, biotinylated probe, 635/667 nm fluorescence, primary screen (AID 1097);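 further: probe is a biotinylated anti-EGFR antibody binding compounds printed on slides; score combines fluorescence near 667 nm and signal to noise of each spot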
Details: small-molecule microarray, higher = more signal
For `CCN1C(=O)[C@H]2[C@H]3[C@H](O)[C@H](O)CC(=NO[C@@H](C)c4cc(-c5c(C)cc(C)cc5C)no4)[C@@H]3CC[C@H]2C1=O`, the composite z-score was 0.123.
Compound `O=C(NN=C1C[C@@H](O)[C@@H](O)[C@@H]2[C@@H]3C(=O)N(c4ccc(F)cc4F)C(=O)[C@@H]3CC[C@H]12)OCc1ccccc1` has a composite z-score of 0.0443.
For `CC#CCOCCC=C1c2ccccc2[C@@H](OC)[C@@H]1C`, the composite z-score was 0.0579.
With `CC(CCC(=O)OC[C@H]1O[C@H](C#Cc2ccccc2)C=C[C@@H]1Oc1ccc(C)cc1)=NO[C@H](C)c1cn([C@@H]2COC[C@H]2O)nn1` the composite z-score was -0.137.
For `COC(=O)[C@@H]1CC[C@H](C)[C@@H](c2ccc(C)cc2)N1C(=O)c1ccc(C=NOC[C@H]2O[C@H](c3ccccc3)C=C[C@@H]2Oc2ccc(OC)cc2)cc1`, the composite z-score was -0.0682.
In the case of `CC(=O)OC[C@H]1O[C@@H](ON=C2[C@H]3CCn4c(=O)n(-c5ccccc5)c(=O)n4[C@H]3[C@H](O)[C@@H]3O[C@H]23)[C@H](OC(C)=O)[C@@H](OC(C)=O)[C@@H]1OC(C)=O`, the composite z-score is reported as -0.0485.
